An excerpt weighted towards active compounds, which were near 0.9% of everything screened.
GoLoco inh red = RGS12 GoLoco-Gai1 interaction inhibition; Potency, µM (doses to about 61.6 µM), most hits filed as inhibitors; 230,000 compounds, 0.44% hits; Gai1:RGS12 GoLoco peptide FP, rhodamine, 10 min; AID 880; active = well fitted inhibition curve with a large enough effect, not every such curve was filed as active; inactive = no such curve, though single readings can be large or run the other way; note: nearly all actives have a fitted effect of over 30% in size
RECQ1 helicase = blocks DNA unwinding by human RECQ1. P46063. RECQ1 DNA unwinding, red fluorescence kinetic read. Potency, µM (top dose mostly 57.3 µM), actives largely listed as inhibitors. 240,000 compounds, 0.54% hits. AID 2549; note: nearly all actives have a fitted effect of over 30% in size
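RECQ1T1 50 nM; forked duplex (20 bp + 30-nt ss tails) 200 nM, ATP 2 mM final; pH 8.0, 2 mM MgCl2, 2.5 ug/ml poly(dI-dC); 15 min compound preincubation; discontinuous kinetic read over 2 h at RT.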
TRb SRC2 PPI = disrupts binding of human TR beta to SRC2; 280,000 compounds, 0.065% hits; AID 1469; Potency, µM (titrated, usually from 106 µM), most hits filed as inhibitors; TRbeta-SRC2 peptide binding, fluorescence polarization; receptor liganded with 1 µM T3; note: nearly all actives have a fitted effect of over 50% in size
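Each compound concentration gave % activity, normalized to unbound and bound Texas Red SRC2 controls, from polarization read after 5 hr ambient incubation with T3-loaded human TRb LBD.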
APE1 inh = blocks human APE1 abasic DNA cleavage; 350,000 compounds, 0.35% hits; P27695; Potency, µM (highest dose often 65.8 µM), hits mostly inhibitors; recombinant APE1, TAMRA/BHQ-2 abasic DNA cleavage fluorescence; note: nearly all actives have a fitted effect of over 55% in size
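APE1 at 0.75 nM final was preincubated with compound 15 min at room temperature, then 50 nM double-stranded THF abasic-site substrate (5'-TAMRA/3'-BHQ-2) was added. Fluorescence (ex 525/em 598 nm) was read kinetically; third-minus-first read gave activity.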
BLM inh = Bloom syndrome helicase (human) inhibition | P54132 | recombinant BLM DNA unwinding, fluorescence dequenching | Potency, µM (highest dose often 56.1 µM), actives largely listed as inhibitors | 350,000 compounds, 0.2% hits | AID 2528; note: nearly all actives have a fitted effect of over 35% in size
TexasRed fluor = Texas Red fluorescence interference in TRb-SRC2 counter-screen. TRb/SRC2 Texas Red total fluorescence interference. Potency, µM (doses to about 106 µM). 280,000 compounds, 0.29% hits. AID 1479; active = well fitted curve in either direction with a large enough effect; inconclusive = small, poorly fitted or top-dose-only effect
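Human TRb ligand-binding domain at 0.6 uM with 20 nM Texas Red SRC2 peptide in Tris buffer containing 1 uM T3 and 5% DMSO, incubated with compound 5 h at ambient temperature. Total fluorescence (555/632 nm) calculated as parallel + 2 × perpendicular.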
A number is an active result; – = inactive; ? = inconclusive; · = no result shown; [ ] = dose if it differs, or a comment. Unless noted, calls come from the whole dose curve; as a rule, active = well fitted curve in the direction sought with a large enough effect; inconclusive = small, poorly fitted or top-dose-only effect, or another doubt; inactive = no such curve, though single readings can be large; an effect the other way counts as inactive or inconclusive.

SMILES	GoLoco inh red	RECQ1 helicase	TRb SRC2 PPI	APE1 inh	BLM inh	TexasRed fluor
CC(C)CC(=O)Nc1ccc2nc(SCC(=O)N3CCOCC3)sc2c1	·	·	–	·	–	1259µM[quencher]
O=[N+]([O-])c1cccc(NC(=S)NCCc2ccccc2)c1	–	–	–	–	–	316µM[quencher]
COC(=O)Nc1ccc(S(=O)(=O)N2CCCC(C(=O)N3CCOCC3)C2)cc1 (stereo unspecified)	–	–	–	–	–	–
COC(=O)C1=C(C(=O)OC)[C@@H]2N(C)c3ccccc3[C@@]23C[C@@H](C(=O)OC)N=C3N1	–[14.2 µM]	–[11.5 µM]	–[11.2 µM]	–[12.4 µM]	–[12.4 µM]	–[11.2 µM]
Cc1cc(C)cc(-n2cccc2/C=C2/C(=N)N3C(=NC2=O)SN=C3S(C)(=O)=O)c1	–	31.6µM	–	?	31.6µM	–
O=c1c2cc(F)ccc2sn1-c1ccccc1	·	·	·	–	·	·
COc1cc(-c2nc3sccn3c2Nc2c(C)cccc2C)ccc1O	·	·	–	·	–	0.004µM[quencher]
COCCN(CCOC)C(=O)c1cc2c(=O)n3ccccc3nc2n1C	·	·	–	·	–	?
COC(=O)[C@@H]1C(O)[C@@H](C(=O)OC)[C@H](C)N(C)[C@@H]1C (stereo partly specified)	–[14.2 µM]	·	·	·	·	·
Cc1noc(C)c1-c1ccc2ncnc(NCc3ccc(-c4ccccc4)cc3)c2c1	·	–	–	?	–	–
COC(=O)C1(C(=O)OC)C/C=C\C/C=C\c2ccccc2C1C[N+](=O)[O-] (stereo unspecified)	–	–	–	–	–	–
Cc1ccccc1CSc1nc2cccnc2n1Cc1ccc(C(=O)NCCc2cccs2)cc1	·	·	–	·	–	–
O=c1cc2oc3cc(O)c(O)cc3c(-c3ccccc3[N+](=O)[O-])c-2cc1O	·	·	·	0.134µM	0.708µM	·
O=C(NCc1cccs1)c1ccc([N+](=O)[O-])cc1	–	–	?	–	–	0.1µM[quencher]
Cc1ccc(NC(c2nnc(-c3ccccc3)o2)c2ccccc2F)c(Cl)c1 (stereo unspecified)	·	·	–	·	–	–
O=C(NCCCN1CCCCC1)c1ccc2c(c1)sc1nc(-c3ccc(F)cc3)cn12	·	·	–	·	–	0.0009µM[quencher]
CC(=O)NC(c1cc(Cl)c2ccccc2c1O)C1CC1 (stereo unspecified)	·	·	·	–	·	·
Cc1oc2c(O)c(O)ccc2c(=O)c1-c1cnn(-c2ccccc2)c1	2.24µM	–	–	–	–	–
CCOC(=O)C1=C(N)n2c(s/c(=C/c3ccco3)c2=O)=C(C(=O)OC)C1c1ccco1 (stereo unspecified)	–	–	–	?	–	–
Cc1c(Cc2ccccc2)c(=O)oc2c(O)c(O)ccc12	–	–	–	–	12.6µM	–
COc1ccc(CNc2ncnc3c2nc2n3CCCC2)cc1	·	·	–	·	–	17.8µM[quencher]
CC(=O)N1CCCc2cc(S(=O)(=O)N(C)CC(=O)Nc3ccc(Cl)cc3C)ccc21	·	·	–	·	–	?
O=C(N/N=C/c1c[nH]c2ccccc12)c1ccncc1	–	–	–	–	–	–
COC(=O)c1ccc(Nc2ncnc3c2nc2n3CCCC2)cc1	·	·	–	·	–	17.8µM[quencher]
CC(=O)Oc1ccc(C(=O)Nc2cccc(C(=O)NC(C)(C)C)c2)cc1	–	–	–	–	–	–
SMILES	GoLoco inh red	RECQ1 helicase	TRb SRC2 PPI	APE1 inh	BLM inh	TexasRed fluor
CS(=O)(=O)C1=NSC2=NC(=O)/C(=C\c3cccn3-c3ccccc3Cl)C(=N)N21	–	25.1µM	–	–	–	–
COc1ccc(C2c3cccn3CCN2S(=O)(=O)c2ccc([N+](=O)[O-])cc2)cc1 (stereo unspecified)	·	·	–	·	–	–
CCCn1cc(S(=O)(=O)c2cccc(Cl)c2)c(=O)c2cc(F)c(N3CCN(CC)CC3)cc21	·	·	–	·	–	112µM[quencher]
Cn1c[n+](C)cc1/C=N/O	4µM	–	–	–	–	–
Cc1ccc(C(=O)NCCn2c(C)cc3ccccc32)cc1C	·	·	–	·	–	–
CCN(CC)c1cc2c(cc1F)c(=O)c(S(=O)(=O)c1ccc(OC)cc1)cn2CC	·	·	–	·	–	50µM[quencher]
COc1cc(C2Nc3ccccc3-c3cc(C)nn32)ccc1O (stereo unspecified)	·	·	–	·	–	–
Cc1ccc(Nc2ncnc3c2nc2n3CCCC2)c(Br)c1	·	·	–	·	–	20µM[quencher]
COc1cc(/C=C2\SC(=S)N(Nc3ncc(C(F)(F)F)cc3Cl)C2=O)ccc1O	–	28µM	?	?	–	–
O=C1NC(=S)S/C1=C\c1coc2ccccc2c1=O	–	20µM	–	–	–	–
